Laboratory results taken from PubChem BioAssay AID1117319 (Southern Research Institute, 2015).
The whole screen tested about 260,000 compounds, of which about 1,500 (0.58%) were called active. Roughly 5% stayed inconclusive and do not appear here.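 Rule for the calls: active = inhibition above a set limit at one or more doses, reproduced on every date tested; inconclusive = results disagree between test dates, or hit never tested in dose response; inactive = the rest.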 These entries were drawn from the full list. Measured potencies and affinities stand elsewhere.

What follows are molecules tested against Virion infectivity factor (Human immunodeficiency virus type 1 group M subtype B (isolate BH10)) + Virion infectivity factor (Human immunodeficiency virus type 1 group M subtype B (isolate BRU/LAI)) + Virion infectivity factor (Human immunodeficiency virus type 1 group M subtype B (isolate PCV12)) + Virion infectivity factor (Human immunodeficiency virus type 1 group M subtype B (isolate HXB2)) + DNA dC->dU-editing enzyme APOBEC-3G (Homo sapiens) (UniProt P69720+P69721+P69722+P69723+Q9HC16) (assay: inhibitors of Vif binding to APOBEC3G peptide, primary screen, biochemical, TR-FRET, GST-Vif 1-94, biotin-A3G peptide, dose response retest (AID 1117319;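 note: Vif residues 1-94 fused to GST binding biotinylated APOBEC3G peptide 110-148; 0% = full assay without inhibitor and 100% = GST in place of GST-Vif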)). Conditions: active compounds read high.

inhibition, inactive:
Cc1cc(C)cc(OCc2ccc(C(=O)O)o2)c1 9.08%
FC(F)(F)c1ccc(N=Cc2sc(N3CCOCC3)nc2-c2ccccc2)cc1 12.3%
COc1ccc(NC(=O)CN(C)C(=O)c2sc3ccccc3c2Cl)cc1 1.23%
CS(=O)(=O)N(Cc1ccccc1)c1ccc(C(=O)NCc2ccccc2)cc1 25%
C/C(=N\Nc1ccc(S(N)(=O)=O)cc1[N+](=O)[O-])c1ccco1 -3.09%
O=C1OC(c2ccc(Cl)cc2)=C/C1=C/c1cccnc1 1.36%
COC(=O)C1=C(C)NC(C)=C(C(=O)OC)C1c1ccc(NC(C)=O)cc1 -1.45%
Cc1ccc(NC(=O)c2ccc(Cl)nc2)cc1 16.1%
O=C(Nc1ccc(Cl)c(Cl)c1)c1ccc(Cl)c(Cl)c1 22.2%
Cc1ccnc(NC(=O)c2cccc(S(=O)(=O)NCc3ccccc3)c2)c1 -2.28%
COc1cccc(-n2nnc3c(=O)n(Cc4ccc(Br)cc4)cnc32)c1 -0.95%
O=C(OCC(=O)c1cccs1)c1ccc(NC(=O)c2ccco2)cc1 13.8%
CCCC[N+](C)(C)CCC(=O)NC(C)(C)CS(=O)(=O)[O-] 17.8%
CC1(NC(=O)CC[N+](C)(C)CCO)CS(=O)(=O)CC1S(=O)(=O)[O-] (configuration not stated) 11.7%
CC(=O)Nc1ccc(/C(C)=N/NS(=O)(=O)c2ccccc2)cc1 -13.2%
Cc1ccc(CN2CCSc3ccc(C(=O)NCc4ccco4)cc32)cc1 -7.52%
CN1C(=O)C(=C2CCCCCC2)SC1=S 4.5%
O=C1NC(=S)SC1=C1CCCCCC1 16.7%
O=C(Cn1ncc2c(=O)oc3ccccc3c21)NCCc1ccsc1 -2.92%
COC(=O)[C@@]1(C)[C@H]2C(=O)N(Cc3ccccc3)C(=O)[C@H]2[C@H]2CN(C)C(=NC3CCCCC3)N21 -5.32%
COCCn1c(SCC(=O)Nc2sccc2C(N)=O)nnc1-c1ccncc1 -0.42%
O=C(O)c1cnn2c(C(F)(F)F)cc(-c3ccco3)nc12 23%
CCOC(=O)c1cnn2c(C(F)(F)F)cc(-c3ccco3)nc12 17%
CC(=O)c1cn(N(C)c2ncc(C(F)(F)F)cc2Cl)c(=O)[nH]c1=O -1.96%
CCOc1ccccc1C(=O)NCC(=O)NNC(=O)c1cccc(S(=O)(=O)Nc2ccc(OC)cc2)c1 -2.98%
CC(C)C(=O)Nc1cccc(C(=O)N2CCCCC2C)c1 (configuration not stated) 12.2%
O=C(Nc1ccccc1)N1CCCC2CCCCC21 (configuration not stated) 7.94%
CCC(C)N1CCN(S(=O)(=O)c2ccc(NC(C)=O)cc2)CC1 (configuration not stated) -5.24%
Cn1c(=O)c2c(nc(CN3CCN(C(=O)c4ccco4)CC3)n2Cc2ccc(Cl)cc2)n(C)c1=O -6.63%
COc1ccc(OCC(=O)N2CCN(S(=O)(=O)c3ccc(Cl)cc3)CC2)cc1 0.42%
O=C(COc1ccccc1)N1CCN(S(=O)(=O)c2ccc(Cl)cc2)CC1 11.7%
Cn1c(N)c(C(=O)COC(=O)Cc2ccc(Cl)cc2)c(=O)n(C)c1=O 0.17%
CCS(=O)(=O)c1ccc2c(c1)N(S(C)(=O)=O)CC(C(=O)NN)O2 (configuration not stated) -7.03%
Cc1ccc2nc(SCC(=O)N3CCN(c4ccccc4)CC3)[nH]c2c1 -0.39%
O=C(CCN1C(=O)c2cccc([N+](=O)[O-])c2C1=O)Nc1nccs1 -4.6%
NC(=O)C1CCN(c2ccc([N+](=O)[O-])cc2Cl)CC1 12.1%
O=[N+]([O-])c1ccc(N2CCN(c3ccccc3O)CC2)c(Cl)c1 -0.29%
N#Cc1csc(CCNC(=O)c2ccccc2)n1 -7.18%
Nn1c(SCc2ccccc2)nnc1-c1ccco1 2.72%
CSc1ccc(-c2ccco2)nn1 11.8%
Clc1ccccc1CSc1ncccn1 -2.52%
CSc1nnc(-c2ccco2)n1-c1ccccc1 5.76%
Nc1cc(N)nc(SCc2ccccc2Cl)n1 0.21%
c1ccc(CSc2n[nH]c(-c3ccco3)n2)cc1 28.1%
CCC(C)[C@H]1CNC(=S)N1CCC12CC3CC(CC(C3)C1)C2 (some centres not stated) 28.7%
Cc1ccc(N(CC(=O)NCc2ccc3c(c2)OCO3)S(=O)(=O)c2c(C)noc2C)cc1 1.33%
CCc1ccc(-c2nc(CS(=O)CC(=O)NCCN3CCCCCC3)c(C)o2)cc1 (configuration not stated) -8.11%
CC1CN(C(c2cccs2)c2sc3ncnn3c2O)CC(C)O1 (configuration not stated) -3.12%
O=S(=O)(/N=C(/Nc1cccc2ccccc12)c1ccccc1)c1ccc(Br)cc1 3.03%
CCOC(=O)N1CCC(N2CCN(S(=O)(=O)c3ccc(C)cc3)CC2)CC1 3.57%
CCCCCCC(=O)Nc1ccc(Br)cn1 22.8%
CCCCC(=O)Nc1ccc(Br)cn1 -2.24%
C/C(=N/NC(=O)c1ccccc1)c1ccc(NC(=O)C(F)(F)F)cc1 1.31%
Cc1ccc(OCC(O)CNCc2ccc(F)cc2)cc1 (configuration not stated) 4.08%
O=C(Nc1ccc(CN2CCCCC2)cc1)c1cccc(F)c1 -2.63%
O=C(CSc1nc2ccccc2n1CCc1ccccc1)NC1CC1 16.5%
COc1ccc(C(=O)CSc2nc3ccccc3n2CC(=O)c2ccccc2)cc1 2.41%
CC(=O)Nc1ccc(NC(=O)[C@@H](NC(=O)c2ccccc2F)C(C)C)cc1 2.31%
CCC(C)[C@H](NC(=O)Nc1ccccc1F)C(=O)OC (some centres not stated) 85.4%
COc1ccc(NC(=O)Nc2cccs2)cn1 9.16%
Cc1cc(F)ccc1S(=O)(=O)Nc1ccccc1C(=O)Nc1ccccc1-c1nc2ccccc2[nH]1 16.7%
Cc1cc(F)ccc1S(=O)(=O)Nc1ccccc1C(=O)Nc1ncn[nH]1 -4.68%
